The values that follow come from PubChem BioAssay.

Activity calls are given as the source filed them.

One assay relates to Sonic hedgehog protein (Shh). Put plainly: Sonic hedgehog microarray binding compounds – biochemical, small-molecule microarray, 635/667 nm fluorescence, primary screen (AID 1151).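 Further: Shh protein binding to compounds spotted on small-molecule microarray slides; score combines spot fluorescence intensity with signal-to-noise across triplicate slides.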 To be noted: 635 nm fluorescence, higher = more signal.
`CCN1C(=O)[C@H]2[C@H]3[C@H](O)[C@H](O)CC(=NOCC(C)C)[C@H]3CC[C@H]2C1=O` yielded a composite z-score of 0.599.
In turn, `COC(OC)[C@@H](C)[C@H](OC)[C@@H](C)[C@H](OC)c1ccccc1` came in with a composite z-score of 0.155.
In the case of `COC(=O)[C@H](C)NC(=O)CCC1CC(OC(=O)NCc2ccc3c(c2)OCO3)CC2(CCCC(COC(=O)NCc3ccccc3)O2)O1` (some centres not stated), the composite z-score amounted to 1.38.
With `CO[C@@H](C1CCCCC1)[C@@H](C)[C@H](OCc1cccc(Br)c1)[C@@H](C)CO`, the composite z-score amounted to 0.458.
The compound `CC(C)CON=C1[C@H]2CCn3c(=O)n(C)c(=O)n3[C@H]2[C@H](O)[C@@H]2O[C@H]12` showed a composite z-score of 0.637.
As for `C[C@]12CCC3c4ccc(OCC5CO5)cc4CCC3C1CC[C@@H]2O` (some centres not stated), the composite z-score was -0.0357.
`CO[C@@H]1C=CCC(=O)N[C@@H](C)C(=O)OC[C@@H](OC)[C@H](C)C=CCC(=O)OC[C@H]1C`: the composite z-score is 2.06.
On the same count and under the same terms, the result for `OC[C@H]1O[C@H](C#Cc2ccccc2)C=C[C@@H]1O` reads 0.363; that for `CC(C)[C@@H](OCc1ccccc1)[C@H](C)C=NO[C@H](C)c1cn([C@@H]2COC[C@H]2O)nn1`, 0.371; that for `CN1CCc2nc(-c3ccccc3)c(-c3ccccc3)cc2C1`, 0.464.
The compound `O=C1[C@H]2[C@H]3[C@H](O)[C@H](O)CC(=NOC[C@@H](O)COCc4ccco4)[C@@H]3CC[C@H]2C(=O)N1Cc1ccc2c(c1)OCO2` gave a composite z-score of 1.55.
In turn, `CCOC(=O)[C@H](CC(C)C)NC(=O)CCC1CC(OC(=O)NCc2ccc3c(c2)OCO3)CC2(CCCC(COC(=O)NCCc3ccccc3OC)O2)O1` (some centres not stated) showed a composite z-score of 1.19.
In turn, `C[C@@H]1CC[C@H]2C(=O)OC(CN3C(=O)c4ccccc4C3=O)CN2[C@H]1c1ccc(Br)cc1` (some centres not stated) had a composite z-score of -0.365.
Compound `O=C1C=C[C@@H](O)[C@@H]2[C@@H]3C(=O)N(Cc4ccc5c(c4)OCO5)C(=O)[C@@H]3CC[C@@H]12` returned a composite z-score of 0.499.
`COC(=O)[C@H](C)NC(=O)CCC1CC(OC(=O)NCc2cccc3ccccc23)CC2(CCCC(COC(=O)NCCCN3CCCC3=O)O2)O1` (some centres not stated) had a composite z-score of 0.608.
In the case of `CO[C@@H]1COC(=O)[C@H](COCc2ccccc2)NC(=O)CC=C[C@@H](C)[C@H](OC)COC(=O)[C@@H](C)NC(=O)CC=C[C@H]1C`, the composite z-score was 1.92.
Same read-out and setting: under `CON=C(C)CCN1CCCCc2nc(C)c(C)cc21` stands 0.936; under `C#CCCCON=C1[C@H]2CCn3c(=O)n(Cc4cc5c(cc4Cl)OCO5)c(=O)n3[C@H]2[C@H](O)[C@@H]2O[C@H]12`, 1.08.
The compound `C[C@H]1CC[C@H]2C(=O)N[C@H](Cc3ccccc3)C(=O)N2[C@@H]1c1ccccc1` returned a composite z-score of 0.401.
`CC(CCN1CCc2nc(-c3ccccc3)c(-c3ccccc3)cc2C1)=NO[C@H](C)c1cn([C@H](CO)Cc2ccccc2)nn1` registered a composite z-score of 0.565.
Compound `C#CCCCON=C1C[C@@H](O)[C@@H](O)[C@@H]2[C@@H]3C(=O)N(C[C@@H]4CCCO4)C(=O)[C@@H]3CC[C@@H]12` had a composite z-score of 0.305.
For `CCOC(=O)[C@H](CC(C)C)NC(=O)CCC1CC(OC(=O)NCc2ccc3c(c2)OCO3)CC2(CCCC(COC(=O)NCCOC)O2)O1` (some centres not stated), the composite z-score was found to be 1.46.
`COc1ccc(OC[C@@H](CO)OC)cc1` showed a composite z-score of 0.577.
The compound `COC(=O)[C@@H]1CC[C@H](C)[C@@H](c2ccc(C)cc2)N1C(=O)c1ccc(C=NOC[C@@H](O)[C@H]2O[C@@H]3OC(C)(C)O[C@@H]3[C@H]2O)cc1` had a composite z-score of 0.241.
Still for that read-out and setting: under `CC(=O)OC[C@H]1O[C@H](CC=NO[C@@H](C)c2cn([C@H](CO)Cc3ccccc3)nn2)C=C[C@@H]1OC(C)=O` stands 0.911; under `COC(=O)[C@H](C)NC(=O)CCC1CC(OC(=O)NCc2ccc3c(c2)OCO3)CC2(CCCC(COC(=O)NCCC(C)C)O2)O1` (some centres not stated), 1.13.

System in another assay: not listed separately
In words: optical density shifts of acrAB sulA E. coli – strain DRC41, OD650, 48 h, E. coli filamentation inducer project, primary screen (AID 1152).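 Further: E. coli MC1000 strain DRC41 lacking acrAB efflux pump and sulA.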 To be noted: higher = more signal, called active from +8 up or from −8 down.
Regarding `CCOC(=O)CCN1C(=O)[C@H]2[C@H]3[C@H](O)[C@H](O)CC(=NOCC=C(C)CCC=C(C)C)[C@H]3CC[C@H]2C1=O`, the z-score is 1.04 (inactive).
On the same count and under the same terms, the result for `CCOC(=O)[C@H](Cc1ccccc1)NC(=O)CCC1CC(OC(=O)NCc2cccc3ccccc23)CC2(CCCC(COC(=O)NCCOc3ccccc3)O2)O1` (some centres not stated) reads -1.98 (inactive); that for `CCOC(=O)[C@H](CC(C)C)NC(=O)CCC1CC(OC(=O)NCCc2ccc(F)cc2)CC2(CCCC(COC(=O)NCCCN3CCCC3=O)O2)O1` (some centres not stated), -0.237 (inactive).
As to `CC(=O)OC[C@H]1O[C@H](CC=NOC(C)CN2CCCCc3nc(C)c(C)cc32)C=C[C@@H]1OC(C)=O` (some centres not stated), the z-score was 0.0072 (inactive).
Take `C#CCCCON=C1[C@H]2CCn3c(=O)n([C@@H](CC)c4ccccc4)c(=O)n3[C@H]2[C@H](O)[C@@H]2O[C@H]12`: the z-score was -1.02 (inactive).
Still for that read-out and setting: the result for `CO[C@H]1C[C@@H]2C[C@H](O)CC(CC(=O)O[C@@H](C=CCC(C)C)C[C@@H]3CC[C@H](C)[C@@H](C1)O3)O2` reads -0.55 (inactive); that for `C=CC[C@@H]1C=C[C@H](ON=C[C@@H](NS(=O)(=O)c2ccc(C)cc2)[C@H](C)C=CCC(=O)OC)[C@@H](CO)O1`, 0.171 (inactive); that for `CO[C@H]1COC(=O)CCC[C@H](C)[C@@H](OC)COC(=O)CC=C[C@@H]1C`, 0.0226 (inactive).
For `O=C(NN=C1C[C@@H](O)[C@@H](O)[C@@H]2[C@@H]3C(=O)N(Cc4ccccc4)C(=O)[C@@H]3CC[C@H]12)OCc1ccccc1`, the z-score is -0.202 (inactive).
Still for that read-out and setting: under `CCOC(=O)[C@H](CC(C)C)NC(=O)CCC1CC(OC(=O)NCCc2ccc(F)cc2)CC2(CCCC(COC(=O)NCc3cccc4ccccc34)O2)O1` (some centres not stated) stands -0.14 (inactive).
On the same count and under the same terms, under `CCN1C(=O)[C@H]2[C@H]3[C@H](O)[C@H](O)CC(=NOCC(C)C)[C@H]3CC[C@H]2C1=O` stands 0.552 (inactive); under `COC(OC)[C@@H](C)[C@H](OC)[C@@H](C)[C@H](OC)c1ccccc1`, 0.215 (inactive); under `COC(=O)[C@H](C)NC(=O)CCC1CC(OC(=O)NCc2ccc3c(c2)OCO3)CC2(CCCC(COC(=O)NCc3ccccc3)O2)O1` (some centres not stated), 1.07 (inactive).
For `CO[C@@H](C1CCCCC1)[C@@H](C)[C@H](OCc1cccc(Br)c1)[C@@H](C)CO`, the z-score was -0.409 (inactive).
For the compound `CC(C)CON=C1[C@H]2CCn3c(=O)n(C)c(=O)n3[C@H]2[C@H](O)[C@@H]2O[C@H]12`, the z-score is -0.0031 (inactive).
As for `C[C@]12CCC3c4ccc(OCC5CO5)cc4CCC3C1CC[C@@H]2O` (some centres not stated), the z-score is -0.186 (inactive).
Consider `CO[C@@H]1C=CCC(=O)N[C@@H](C)C(=O)OC[C@@H](OC)[C@H](C)C=CCC(=O)OC[C@H]1C`, for which the z-score was 0.0083 (inactive).
For the compound `OC[C@H]1O[C@H](C#Cc2ccccc2)C=C[C@@H]1O`, the z-score is 0.402 (inactive).
Turning to `CC(C)[C@@H](OCc1ccccc1)[C@H](C)C=NO[C@H](C)c1cn([C@@H]2COC[C@H]2O)nn1`, the z-score was 0.112 (inactive).
Regarding `CN1CCc2nc(-c3ccccc3)c(-c3ccccc3)cc2C1`, the z-score is 0.67 (inactive).
Regarding `O=C1[C@H]2[C@H]3[C@H](O)[C@H](O)CC(=NOC[C@@H](O)COCc4ccco4)[C@@H]3CC[C@H]2C(=O)N1Cc1ccc2c(c1)OCO2`, the z-score was 1.56 (inactive).
Consider `CCOC(=O)[C@H](CC(C)C)NC(=O)CCC1CC(OC(=O)NCc2ccc3c(c2)OCO3)CC2(CCCC(COC(=O)NCCc3ccccc3OC)O2)O1` (some centres not stated), for which the z-score was -1.08 (inactive).
As for `C[C@@H]1CC[C@H]2C(=O)OC(CN3C(=O)c4ccccc4C3=O)CN2[C@H]1c1ccc(Br)cc1` (some centres not stated), the z-score was 0.634 (inactive).
For the compound `O=C1C=C[C@@H](O)[C@@H]2[C@@H]3C(=O)N(Cc4ccc5c(c4)OCO5)C(=O)[C@@H]3CC[C@@H]12`, the z-score is 0.038 (inactive).
Same read-out and setting: the result for `COC(=O)[C@H](C)NC(=O)CCC1CC(OC(=O)NCc2cccc3ccccc23)CC2(CCCC(COC(=O)NCCCN3CCCC3=O)O2)O1` (some centres not stated) reads -3.55 (inactive); that for `CO[C@@H]1COC(=O)[C@H](COCc2ccccc2)NC(=O)CC=C[C@@H](C)[C@H](OC)COC(=O)[C@@H](C)NC(=O)CC=C[C@H]1C`, 0.52 (inactive); that for `CON=C(C)CCN1CCCCc2nc(C)c(C)cc21`, -1.23 (inactive).
`C#CCCCON=C1[C@H]2CCn3c(=O)n(Cc4cc5c(cc4Cl)OCO5)c(=O)n3[C@H]2[C@H](O)[C@@H]2O[C@H]12`: the z-score was -0.248 (inactive).
With `C[C@H]1CC[C@H]2C(=O)N[C@H](Cc3ccccc3)C(=O)N2[C@@H]1c1ccccc1`, the z-score is 0.584 (inactive).
For `CC(CCN1CCc2nc(-c3ccccc3)c(-c3ccccc3)cc2C1)=NO[C@H](C)c1cn([C@H](CO)Cc2ccccc2)nn1`, the z-score was -1.52 (inactive).
Take `C#CCCCON=C1C[C@@H](O)[C@@H](O)[C@@H]2[C@@H]3C(=O)N(C[C@@H]4CCCO4)C(=O)[C@@H]3CC[C@@H]12`: the z-score is 0.225 (inactive).
Turning to `CCOC(=O)[C@H](CC(C)C)NC(=O)CCC1CC(OC(=O)NCc2ccc3c(c2)OCO3)CC2(CCCC(COC(=O)NCCOC)O2)O1` (some centres not stated), the z-score was -2.3 (inactive).
For `COc1ccc(OC[C@@H](CO)OC)cc1`, the z-score was 0.261 (inactive).
Regarding `COC(=O)[C@@H]1CC[C@H](C)[C@@H](c2ccc(C)cc2)N1C(=O)c1ccc(C=NOC[C@@H](O)[C@H]2O[C@@H]3OC(C)(C)O[C@@H]3[C@H]2O)cc1`, the z-score is 1.44 (inactive).
The same measure, in the same setting: the result for `CC(=O)OC[C@H]1O[C@H](CC=NO[C@@H](C)c2cn([C@H](CO)Cc3ccccc3)nn2)C=C[C@@H]1OC(C)=O` reads -0.89 (inactive); that for `COC(=O)[C@H](C)NC(=O)CCC1CC(OC(=O)NCc2ccc3c(c2)OCO3)CC2(CCCC(COC(=O)NCCC(C)C)O2)O1` (some centres not stated), -1.06 (inactive).
